# Experimental data as given in the supplement of paper PMC10849652.
# Targets with a hit are over-represented here; the source holds about 8,800 in all. About 0.5% of all pairs of compound and target were hits. Values without a mark were called inactive.
# Columns and labels:
# Test in all cases: log2 fold change, soluble protein after heating vs DMSO (PISA); higher = thermal stabilisation; K562 lysate, 10 uM; active = over 0.2 and 3.5 SD of the protein, either way, in both replicates (recomputed)
# [1] = compound: C1=CC=C(C=C1)[C@H](COC2=CC3=C(C=C2)NC(=O)N3)NC(=O)C4=CC=CN(C4=O)CC5=CC(=C(C=C5)F)F
# In short: (§1)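 Pellets of K562 cells were dounce-homogenised in PBS pH 7.4 with 1 mM MgCl2, and the crude extract was held at 1 mg/mL protein for a 30 min treatment with 10 μM compound. Aliquots were heated for 3 min over 48°C-58°C and pooled before NP-40 was added to 0.5% at 4°C. The supernatant from 21,000xg for 90 min was quantified by TMTpro 16plex LC-MS/MS with channel sums equalised. Values are reported from duplicates as log-two fold change in thermal stability relative to solvent controls.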
# [2] = compound: CC1=C(SC2=C1C(=N[C@H](C3=NN=C(N32)C)CC(=O)N)C4=CC=C(C=C4)Cl)C
# In short: as §1
# [3] = compound: CC1=C2C(=CC=C1)N=C(N(C2=O)C3=CC=CC=C3C)CN4C=NC5=C(N=CN=C54)N
# In short: as §1
# [4] = compound: Cc1sc2c(c1C)C(c1ccc(Cl)cc1)=N[C@@H](CC(=O)OC(C)(C)C)c1nnc(C)n1-2
# In short: as §1
# [5] = compound: c1ccc([C@@H]2C[C@H]2NC2CCNCC2)cc1
# In short: as §1
# Chain of UniProt Q9Y3T6 (Q9Y3T6 whole entry, looked up, one chain of several): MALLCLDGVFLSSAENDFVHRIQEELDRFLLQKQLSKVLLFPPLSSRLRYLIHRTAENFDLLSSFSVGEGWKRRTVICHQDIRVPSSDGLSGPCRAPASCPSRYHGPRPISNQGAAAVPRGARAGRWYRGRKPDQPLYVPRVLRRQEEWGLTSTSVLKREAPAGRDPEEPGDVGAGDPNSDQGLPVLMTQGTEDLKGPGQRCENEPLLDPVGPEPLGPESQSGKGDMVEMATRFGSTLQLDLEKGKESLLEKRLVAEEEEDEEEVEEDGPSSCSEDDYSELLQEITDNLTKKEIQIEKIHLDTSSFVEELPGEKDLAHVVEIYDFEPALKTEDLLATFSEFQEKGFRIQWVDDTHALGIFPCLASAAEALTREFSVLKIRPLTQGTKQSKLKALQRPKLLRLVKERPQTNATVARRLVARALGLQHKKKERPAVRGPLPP
# Chain of UniProt P18754 (P18754 whole entry, looked up): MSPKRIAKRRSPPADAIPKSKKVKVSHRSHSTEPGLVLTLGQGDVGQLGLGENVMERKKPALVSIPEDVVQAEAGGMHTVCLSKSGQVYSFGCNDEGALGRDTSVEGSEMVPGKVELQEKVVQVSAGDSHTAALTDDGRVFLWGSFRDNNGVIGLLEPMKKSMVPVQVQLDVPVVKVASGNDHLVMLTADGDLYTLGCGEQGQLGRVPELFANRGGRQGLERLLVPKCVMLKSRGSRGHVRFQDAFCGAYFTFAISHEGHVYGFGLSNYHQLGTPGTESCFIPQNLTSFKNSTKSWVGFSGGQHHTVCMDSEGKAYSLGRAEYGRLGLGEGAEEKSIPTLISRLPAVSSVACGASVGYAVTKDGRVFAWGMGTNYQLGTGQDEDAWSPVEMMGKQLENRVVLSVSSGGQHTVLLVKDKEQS
# Chain of UniProt P55735 (P55735 whole entry, looked up): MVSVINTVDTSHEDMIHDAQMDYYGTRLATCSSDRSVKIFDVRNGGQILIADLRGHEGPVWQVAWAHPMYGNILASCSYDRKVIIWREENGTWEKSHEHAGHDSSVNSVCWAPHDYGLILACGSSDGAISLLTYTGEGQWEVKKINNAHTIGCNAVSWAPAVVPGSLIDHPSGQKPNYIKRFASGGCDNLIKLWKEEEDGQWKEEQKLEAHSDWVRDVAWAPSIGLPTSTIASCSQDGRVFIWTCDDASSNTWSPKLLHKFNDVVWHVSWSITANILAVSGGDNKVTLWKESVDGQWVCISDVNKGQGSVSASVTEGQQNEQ
# Chain of UniProt O75943 (O75943 whole entry, looked up): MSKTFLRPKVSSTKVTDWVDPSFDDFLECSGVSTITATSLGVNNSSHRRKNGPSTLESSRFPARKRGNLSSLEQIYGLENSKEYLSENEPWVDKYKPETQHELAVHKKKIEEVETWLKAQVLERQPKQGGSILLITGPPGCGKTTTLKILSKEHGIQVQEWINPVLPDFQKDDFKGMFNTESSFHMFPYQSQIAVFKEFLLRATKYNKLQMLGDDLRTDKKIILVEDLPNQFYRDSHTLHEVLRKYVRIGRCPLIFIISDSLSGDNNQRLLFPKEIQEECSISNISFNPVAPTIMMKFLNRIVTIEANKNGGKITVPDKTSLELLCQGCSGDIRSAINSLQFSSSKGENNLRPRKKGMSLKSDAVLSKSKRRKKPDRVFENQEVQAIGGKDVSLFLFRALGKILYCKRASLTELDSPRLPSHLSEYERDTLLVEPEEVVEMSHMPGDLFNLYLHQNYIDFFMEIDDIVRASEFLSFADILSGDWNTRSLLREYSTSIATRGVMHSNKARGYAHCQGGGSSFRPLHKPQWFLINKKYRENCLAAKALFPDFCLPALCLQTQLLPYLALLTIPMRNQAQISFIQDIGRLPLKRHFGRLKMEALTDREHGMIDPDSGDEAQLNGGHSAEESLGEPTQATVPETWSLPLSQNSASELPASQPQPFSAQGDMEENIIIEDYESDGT
# Chain of UniProt Q8NBX0 (Q8NBX0 whole entry, looked up): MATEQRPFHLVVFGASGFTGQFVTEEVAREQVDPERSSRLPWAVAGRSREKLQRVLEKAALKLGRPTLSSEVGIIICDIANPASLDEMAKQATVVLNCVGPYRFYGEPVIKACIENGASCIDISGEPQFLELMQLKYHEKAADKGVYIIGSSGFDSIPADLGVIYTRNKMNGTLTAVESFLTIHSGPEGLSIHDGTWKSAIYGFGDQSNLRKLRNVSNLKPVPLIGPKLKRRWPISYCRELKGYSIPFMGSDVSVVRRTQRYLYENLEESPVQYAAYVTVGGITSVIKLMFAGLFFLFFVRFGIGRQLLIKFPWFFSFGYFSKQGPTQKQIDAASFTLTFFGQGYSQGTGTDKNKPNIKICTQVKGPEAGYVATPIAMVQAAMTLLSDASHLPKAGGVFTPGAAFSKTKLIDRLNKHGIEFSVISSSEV
# Chain of UniProt Q86X10 (Q86X10 whole entry, looked up): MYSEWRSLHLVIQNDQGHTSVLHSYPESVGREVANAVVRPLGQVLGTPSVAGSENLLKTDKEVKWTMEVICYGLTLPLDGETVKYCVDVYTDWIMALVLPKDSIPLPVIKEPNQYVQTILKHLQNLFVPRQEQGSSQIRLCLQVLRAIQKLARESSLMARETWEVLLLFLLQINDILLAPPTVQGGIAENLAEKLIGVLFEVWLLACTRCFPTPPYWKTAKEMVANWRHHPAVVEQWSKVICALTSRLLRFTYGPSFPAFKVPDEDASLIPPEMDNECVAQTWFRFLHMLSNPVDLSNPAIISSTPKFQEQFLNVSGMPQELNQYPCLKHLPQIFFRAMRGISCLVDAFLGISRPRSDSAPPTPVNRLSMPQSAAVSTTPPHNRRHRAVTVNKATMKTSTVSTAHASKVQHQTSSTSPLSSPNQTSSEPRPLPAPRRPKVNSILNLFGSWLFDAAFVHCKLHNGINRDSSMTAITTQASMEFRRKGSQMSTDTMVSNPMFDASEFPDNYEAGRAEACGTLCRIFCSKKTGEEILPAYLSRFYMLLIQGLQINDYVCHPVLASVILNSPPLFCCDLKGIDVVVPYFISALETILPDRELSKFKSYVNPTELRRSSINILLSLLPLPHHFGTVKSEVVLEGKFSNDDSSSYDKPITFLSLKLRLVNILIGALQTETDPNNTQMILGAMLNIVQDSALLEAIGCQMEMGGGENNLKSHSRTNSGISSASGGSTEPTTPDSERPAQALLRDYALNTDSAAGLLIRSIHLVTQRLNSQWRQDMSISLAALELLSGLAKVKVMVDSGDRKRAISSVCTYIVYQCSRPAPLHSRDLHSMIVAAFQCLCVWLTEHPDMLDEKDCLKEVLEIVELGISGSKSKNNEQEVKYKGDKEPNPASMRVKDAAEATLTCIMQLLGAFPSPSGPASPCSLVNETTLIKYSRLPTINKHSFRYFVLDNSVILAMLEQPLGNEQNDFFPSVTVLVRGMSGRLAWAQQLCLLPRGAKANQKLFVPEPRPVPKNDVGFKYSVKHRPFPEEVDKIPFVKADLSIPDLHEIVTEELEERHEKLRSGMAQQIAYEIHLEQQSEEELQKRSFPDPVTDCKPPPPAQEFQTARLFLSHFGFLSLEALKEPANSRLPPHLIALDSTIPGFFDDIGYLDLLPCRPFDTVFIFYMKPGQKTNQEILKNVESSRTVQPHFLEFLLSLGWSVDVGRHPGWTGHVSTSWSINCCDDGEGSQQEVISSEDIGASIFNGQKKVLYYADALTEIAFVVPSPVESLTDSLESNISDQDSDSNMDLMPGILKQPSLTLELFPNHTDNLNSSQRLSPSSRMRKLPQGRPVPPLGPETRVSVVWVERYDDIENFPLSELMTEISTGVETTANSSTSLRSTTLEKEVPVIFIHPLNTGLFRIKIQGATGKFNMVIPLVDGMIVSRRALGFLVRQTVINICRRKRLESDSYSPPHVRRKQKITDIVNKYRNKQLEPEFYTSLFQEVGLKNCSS
# Chain of UniProt Q99574 (Q99574 whole entry, looked up): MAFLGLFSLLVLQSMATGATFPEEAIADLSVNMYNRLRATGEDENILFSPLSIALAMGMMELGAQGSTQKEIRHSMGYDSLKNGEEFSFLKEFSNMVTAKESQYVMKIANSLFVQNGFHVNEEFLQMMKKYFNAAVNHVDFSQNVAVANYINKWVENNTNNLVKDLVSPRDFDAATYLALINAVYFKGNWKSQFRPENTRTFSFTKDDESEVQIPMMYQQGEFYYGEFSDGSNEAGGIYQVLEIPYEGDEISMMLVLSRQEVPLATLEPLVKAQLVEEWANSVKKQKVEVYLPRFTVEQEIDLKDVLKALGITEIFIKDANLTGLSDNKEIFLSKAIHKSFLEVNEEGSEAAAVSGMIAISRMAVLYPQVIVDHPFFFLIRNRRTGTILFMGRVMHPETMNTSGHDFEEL
# Chain of UniProt Q9BWF3 (Q9BWF3 whole entry, looked up): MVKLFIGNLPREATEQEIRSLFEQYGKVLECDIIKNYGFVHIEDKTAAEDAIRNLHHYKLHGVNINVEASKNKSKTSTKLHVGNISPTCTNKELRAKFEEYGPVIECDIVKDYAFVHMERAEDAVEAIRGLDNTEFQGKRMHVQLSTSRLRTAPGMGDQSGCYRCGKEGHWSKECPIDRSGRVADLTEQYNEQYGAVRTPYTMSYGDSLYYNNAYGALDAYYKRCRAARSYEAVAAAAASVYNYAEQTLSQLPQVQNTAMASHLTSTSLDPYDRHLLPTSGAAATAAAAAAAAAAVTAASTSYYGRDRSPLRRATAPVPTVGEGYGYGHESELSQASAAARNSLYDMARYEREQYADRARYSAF
# Chain of UniProt P35249 (P35249 whole entry, looked up): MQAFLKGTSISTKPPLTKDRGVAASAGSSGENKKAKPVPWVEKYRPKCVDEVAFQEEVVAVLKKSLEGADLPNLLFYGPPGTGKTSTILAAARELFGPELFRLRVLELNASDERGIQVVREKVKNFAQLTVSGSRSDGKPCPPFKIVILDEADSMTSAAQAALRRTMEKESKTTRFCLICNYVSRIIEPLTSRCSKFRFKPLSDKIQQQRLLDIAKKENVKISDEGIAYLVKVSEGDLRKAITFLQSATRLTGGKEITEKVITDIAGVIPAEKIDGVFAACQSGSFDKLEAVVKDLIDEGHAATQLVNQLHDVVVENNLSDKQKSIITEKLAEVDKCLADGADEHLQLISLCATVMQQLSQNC
Target,log2 fold change [1],log2 fold change [2],log2 fold change [3],log2 fold change [4],log2 fold change [5]
RCOR1 (UniProt Q9UKL0),-0.034,0.03,-0.003,-0.023,0.494 (active)
RPAP1 (UniProt Q9BWH6),-0.006,0.018,0.015,-0.038,0.028
SERPINI1 (UniProt Q99574),0.067,-0.033,0.031,-0.011,-0.021
RCC1 isoform 2 (UniProt P18754),0.023,0.026,-0.013,0.045,0.014
RAP1B (UniProt F5GZG1),-0.082,-0.124,0.023,-0.019,-0.282
RPTOR (UniProt Q8N122),0.015,-0.024,0.035,-0.008,0.04
SBF1 isoform 4 (UniProt O95248),-0.08,0.001,-0.094,0.092,0.072
SCCPDH (UniProt Q8NBX0),0.165,-0.144,0.038,-0.004,-0.164
SELENOK (UniProt Q9Y6D0),0.061,-0.074,-0.05,-0.181,-0.311
RBM42 (UniProt Q9BTD8),-0.014,-0.003,0.107,0.103,-0.006
R3HCC1 (UniProt Q9Y3T6),0.014,0.015,0.006,-0.014,-0.047
RNF168 (UniProt Q8IYW5),-0.008,-0.052,0.017,0.061,-0.068
SDHA (UniProt P31040),0.114,-0.012,-0.012,0.005,-0.007
RABL3 (UniProt Q5HYI8),-0.044,-0.021,0.004,0.017,0.03
RELN (UniProt P78509),0.033,-0.007,0.025,-0.089,-0.036
RAP1GAP isoform 4 (UniProt P47736),0.019,-0.012,-0.019,-0.009,0.007
REL isoform 2 (UniProt Q04864),0.017,0,-0.003,0.031,0.03
RBM22 (UniProt Q9NW64),-0.073,0.012,0.036,0.072,0
RALGAPA1 isoform 6 (UniProt Q6GYQ0),-0.041,-0.072,0.006,-0.063,-0.178
RAF1 isoform 2 (UniProt P04049),0.024,0.035,-0.104,-0.017,0.013
SDHC (UniProt Q99643),-0.045,-0.016,0.035,-0.085,-0.09
RPL8 (UniProt P62917),-0.012,-0.036,-0.031,0.066,0.032
RFC4 (UniProt P35249),-0.026,-0.059,0.006,0.028,0.01
SEC16A isoform 5 (UniProt O15027),-0.013,-0.005,0.067,0.036,0.011
RAD54L2 (UniProt Q9Y4B4),0.139,0.144,0.029,-0.131,0.147
RAPGEF4 (UniProt Q8WZA2),0,0.092,0.06,-0.274,-0.558
RDH10 (UniProt Q8IZV5),0.147,0.018,0.006,-0.051,-0.06
RNF40 (UniProt O75150),0,-0.02,0.007,-0.003,0.041

Target,log2 fold change [1],log2 fold change [2],log2 fold change [3],log2 fold change [4],log2 fold change [5]
RIOK2 (UniProt Q9BVS4),0.002,-0.018,0.009,-0.023,-0.022
RRAGA (UniProt Q7L523),0.024,-0.039,0.01,-0.045,-0.036
RNF149 (UniProt Q8NC42),-0.015,0.022,-0.138,-0.081,0
RBM4 (UniProt Q9BWF3),0,0.016,0.022,0.03,-0.007
RECQL4 (UniProt O94761),0.002,-0.012,0.073,-0.011,0.154
RNASEL (UniProt Q05823),0.047,-0.041,0.068,-0.004,0.046
RAD17 (UniProt O75943),-0.031,-0.077,0.047,-0.066,0.002
RPL28 (UniProt P46779),0.042,-0.02,0.001,-0.008,0.041
QTRT2 isoform 4 (UniProt Q9H974),-0.004,0.014,-0.03,-0.019,-0.157
RBBP8 isoform 2 (UniProt Q99708),-0.031,-0.133,0.093,0.046,-0.014
SASS6 (UniProt Q6UVJ0),-0.01,0.028,0,0.021,0.037
SEC13 isoform 3 (UniProt P55735),0.022,-0.013,-0.001,-0.029,0.191
RAB3IL1 (UniProt E9PK89),-0.109,0.057,0.014,-0.189,-0.006
RIC1 (UniProt Q4ADV7),-0.086,0.186,0,0.081,0.138
RALGAPB (UniProt Q86X10),0.029,0.023,0.085,-0.026,0.006
RPL36AL (UniProt Q969Q0),0.074,-0.049,-0.03,0.274,0.015
RNASEH1 (UniProt O60930),,,,,0.11
RMI2 (UniProt Q96E14),,,-0.18,0.079,
RETREG2 (UniProt Q8NC44),-0.095,0.016,0.084,,0.004
RHOA (UniProt P61586),0.177,0.06,0.038,0.02,0.07
SEMA4G isoform 2 (UniProt Q9NTN9),,,0.105,0.021,0.066
SCNM1 (UniProt Q9BWG6),,,,-0.332,0.014
REXO4 (UniProt Q9GZR2),0.009,-0.003,0.029,0.051,0.138
RPS6KA5 (UniProt O75582),,,-0.084,-0.024,-0.017
RHBDD1 (UniProt Q8TEB9),-0.032,0.058,-0.117,,0.039
SERAC1 (UniProt Q96JX3),-0.122,0.145,,0.11,0.065
RBM8A (UniProt Q9Y5S9),0.066,0.01,-0.061,0.084,0.171
